# Measurements published in article PMC7862700, “An all-to-all approach to the identification of sequence-specific readers for epigenetic DNA modifications on cytosine”.
# Assays:
# Assay in all cases: DAPPL (digital affinity profiling via proximity ligation, sequencing); 10 mM Tris-HCl pH 7.5, 50 mM NaCl, 1 mM DTT, 4% glycerol, room temperature, 30 min; GST-TFs on glutathione beads, 16-mer random dsDNA library, 0.1% formaldehyde crosslink after washing; high values mean tight binding
# Settings in all cases: protein: recombinant; tags: N-terminal GST; dsDNA, one strand shown
# FLI1 = target: T1, FLI1 (Homo sapiens, UniProt Q01543 1-452)
# T1 sequence: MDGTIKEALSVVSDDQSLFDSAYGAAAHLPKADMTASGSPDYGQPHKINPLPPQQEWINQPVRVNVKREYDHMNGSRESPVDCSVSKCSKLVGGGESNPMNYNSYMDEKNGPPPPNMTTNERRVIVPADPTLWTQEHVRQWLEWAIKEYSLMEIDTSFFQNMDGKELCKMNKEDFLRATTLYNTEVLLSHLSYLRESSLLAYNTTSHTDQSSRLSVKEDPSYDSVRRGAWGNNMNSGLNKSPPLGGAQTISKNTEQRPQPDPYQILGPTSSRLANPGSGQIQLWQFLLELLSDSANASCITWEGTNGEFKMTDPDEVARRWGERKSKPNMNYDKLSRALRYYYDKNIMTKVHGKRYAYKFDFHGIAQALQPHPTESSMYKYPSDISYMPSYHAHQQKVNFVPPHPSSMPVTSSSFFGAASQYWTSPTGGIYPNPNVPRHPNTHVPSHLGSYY
# Procedure, shortened: (§1)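 GST fusions of human transcription factors were expressed in yeast and captured with glutathione beads. Once given DNA barcodes and pooled alongside a tag-only sample, they were incubated for 30 min at room temperature with 200 nmole of a random double-stranded 16-mer DNA library in Tris/NaCl/DTT/glycerol buffer, then washed, crosslinked (0.1% formaldehyde), proximity-ligated, PCR-amplified and sequenced on an Illumina NextSeq500. The binding signal of each hexamer is its read frequency for a factor divided by its frequency for the tag-only sample.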
# ELK1 = target: T2, ELK1 (Homo sapiens, UniProt P19419 1-428)
# T2 sequence: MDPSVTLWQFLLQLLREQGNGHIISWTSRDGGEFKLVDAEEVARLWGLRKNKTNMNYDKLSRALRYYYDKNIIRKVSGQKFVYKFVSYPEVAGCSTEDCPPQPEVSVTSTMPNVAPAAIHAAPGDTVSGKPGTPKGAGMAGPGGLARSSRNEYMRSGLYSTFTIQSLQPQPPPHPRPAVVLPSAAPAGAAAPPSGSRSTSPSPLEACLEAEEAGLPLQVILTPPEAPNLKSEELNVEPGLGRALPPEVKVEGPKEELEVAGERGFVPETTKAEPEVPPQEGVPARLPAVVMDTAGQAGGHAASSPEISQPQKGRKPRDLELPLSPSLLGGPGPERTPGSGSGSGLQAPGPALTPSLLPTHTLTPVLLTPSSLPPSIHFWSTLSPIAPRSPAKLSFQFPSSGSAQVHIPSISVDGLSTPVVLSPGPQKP
# Procedure, shortened: as §1
# GABPA = target: T3, GABPA (Homo sapiens, UniProt Q06546 1-454)
# T3 sequence: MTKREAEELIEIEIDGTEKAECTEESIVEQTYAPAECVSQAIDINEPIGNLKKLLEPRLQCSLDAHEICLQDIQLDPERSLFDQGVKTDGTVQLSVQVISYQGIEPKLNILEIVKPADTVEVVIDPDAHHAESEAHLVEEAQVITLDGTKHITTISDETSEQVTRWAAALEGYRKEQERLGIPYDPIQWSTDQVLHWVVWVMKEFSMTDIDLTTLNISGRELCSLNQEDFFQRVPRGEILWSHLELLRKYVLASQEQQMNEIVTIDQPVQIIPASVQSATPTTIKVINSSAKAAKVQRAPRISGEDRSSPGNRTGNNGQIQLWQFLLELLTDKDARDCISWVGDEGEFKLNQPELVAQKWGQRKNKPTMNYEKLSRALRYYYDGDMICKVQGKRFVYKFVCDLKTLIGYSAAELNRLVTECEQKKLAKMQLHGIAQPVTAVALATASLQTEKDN
# Procedure, shortened: as §1
# ELF1 = ELF1 (Homo sapiens, UniProt P32519 1-619)
# Chain of ELF1 (P32519 whole entry): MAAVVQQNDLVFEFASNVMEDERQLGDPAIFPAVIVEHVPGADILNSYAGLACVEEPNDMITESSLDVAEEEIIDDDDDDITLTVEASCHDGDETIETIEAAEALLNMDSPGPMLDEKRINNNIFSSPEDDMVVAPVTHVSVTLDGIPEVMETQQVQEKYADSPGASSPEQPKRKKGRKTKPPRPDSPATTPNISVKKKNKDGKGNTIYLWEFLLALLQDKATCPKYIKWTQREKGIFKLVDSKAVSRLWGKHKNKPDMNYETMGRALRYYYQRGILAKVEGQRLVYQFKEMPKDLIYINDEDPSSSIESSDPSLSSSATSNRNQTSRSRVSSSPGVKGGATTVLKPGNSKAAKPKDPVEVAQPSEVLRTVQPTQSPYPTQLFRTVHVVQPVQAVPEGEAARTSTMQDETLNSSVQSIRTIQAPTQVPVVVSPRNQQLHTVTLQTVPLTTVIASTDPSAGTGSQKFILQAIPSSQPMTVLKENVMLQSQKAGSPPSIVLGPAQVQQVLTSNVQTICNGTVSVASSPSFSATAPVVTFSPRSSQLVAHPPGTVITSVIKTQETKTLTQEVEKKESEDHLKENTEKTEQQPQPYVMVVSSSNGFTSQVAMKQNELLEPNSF
# Procedure, shortened: as §1
# SPI1 = SPI1 (Homo sapiens, UniProt P17947 1-270)
# Procedure, shortened: as §1
# SPIB = SPIB (Homo sapiens, UniProt Q01892 1-262)
# Chain of SPIB (Q01892 whole entry): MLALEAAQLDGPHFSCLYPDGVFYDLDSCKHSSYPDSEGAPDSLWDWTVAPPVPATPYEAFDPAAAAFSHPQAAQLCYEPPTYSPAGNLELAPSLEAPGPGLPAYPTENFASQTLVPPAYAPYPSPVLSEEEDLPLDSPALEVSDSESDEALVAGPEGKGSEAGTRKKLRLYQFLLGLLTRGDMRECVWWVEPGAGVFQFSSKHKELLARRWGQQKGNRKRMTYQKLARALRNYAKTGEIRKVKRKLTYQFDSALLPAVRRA
# Procedure, shortened: as §1
# ELK3 = target: T4, ELK3 (Homo sapiens, UniProt P41970 1-407)
# T4 sequence: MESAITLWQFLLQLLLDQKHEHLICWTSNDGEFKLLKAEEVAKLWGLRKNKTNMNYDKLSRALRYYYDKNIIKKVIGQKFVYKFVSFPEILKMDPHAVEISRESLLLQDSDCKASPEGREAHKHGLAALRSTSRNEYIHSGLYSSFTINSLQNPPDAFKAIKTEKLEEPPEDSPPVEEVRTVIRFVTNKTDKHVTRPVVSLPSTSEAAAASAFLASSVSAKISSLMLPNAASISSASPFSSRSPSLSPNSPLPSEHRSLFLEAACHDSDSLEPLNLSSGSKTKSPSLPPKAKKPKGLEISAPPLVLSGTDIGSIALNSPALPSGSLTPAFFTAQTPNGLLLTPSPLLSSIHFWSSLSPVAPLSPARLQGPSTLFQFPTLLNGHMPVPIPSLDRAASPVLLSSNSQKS
# Procedure, shortened: as §1
# FEV = target: T5, FEV (Homo sapiens, UniProt Q99581 1-238)
# T5 sequence: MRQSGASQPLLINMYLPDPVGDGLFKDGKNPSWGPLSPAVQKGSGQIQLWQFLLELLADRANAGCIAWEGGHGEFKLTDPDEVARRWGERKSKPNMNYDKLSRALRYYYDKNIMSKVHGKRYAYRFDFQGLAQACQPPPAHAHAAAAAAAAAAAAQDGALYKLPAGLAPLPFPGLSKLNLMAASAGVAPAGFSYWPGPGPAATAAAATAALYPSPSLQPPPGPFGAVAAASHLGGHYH
# Procedure, shortened: as §1
# ETV5 = ETV5 (Homo sapiens, UniProt P41161 1-510)
# Chain of ETV5 (P41161 whole entry): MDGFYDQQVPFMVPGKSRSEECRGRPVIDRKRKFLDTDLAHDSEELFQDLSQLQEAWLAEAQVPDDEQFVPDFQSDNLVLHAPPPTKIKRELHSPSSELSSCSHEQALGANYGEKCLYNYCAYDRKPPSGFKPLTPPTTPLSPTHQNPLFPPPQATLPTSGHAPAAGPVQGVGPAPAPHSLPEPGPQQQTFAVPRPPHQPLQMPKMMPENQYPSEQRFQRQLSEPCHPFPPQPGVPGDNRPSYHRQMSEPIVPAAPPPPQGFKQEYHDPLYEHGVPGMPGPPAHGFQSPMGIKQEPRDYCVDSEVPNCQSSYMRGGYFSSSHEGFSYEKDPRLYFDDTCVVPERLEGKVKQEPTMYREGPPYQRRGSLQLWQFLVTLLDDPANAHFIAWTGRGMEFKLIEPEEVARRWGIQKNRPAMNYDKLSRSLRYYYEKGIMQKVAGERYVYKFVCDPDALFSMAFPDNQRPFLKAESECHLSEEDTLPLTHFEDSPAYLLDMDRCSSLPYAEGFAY
# Procedure, shortened: as §1
# ELF4 = ELF4 (Homo sapiens, UniProt Q99607 1-663)
# Chain of ELF4 (Q99607 whole entry): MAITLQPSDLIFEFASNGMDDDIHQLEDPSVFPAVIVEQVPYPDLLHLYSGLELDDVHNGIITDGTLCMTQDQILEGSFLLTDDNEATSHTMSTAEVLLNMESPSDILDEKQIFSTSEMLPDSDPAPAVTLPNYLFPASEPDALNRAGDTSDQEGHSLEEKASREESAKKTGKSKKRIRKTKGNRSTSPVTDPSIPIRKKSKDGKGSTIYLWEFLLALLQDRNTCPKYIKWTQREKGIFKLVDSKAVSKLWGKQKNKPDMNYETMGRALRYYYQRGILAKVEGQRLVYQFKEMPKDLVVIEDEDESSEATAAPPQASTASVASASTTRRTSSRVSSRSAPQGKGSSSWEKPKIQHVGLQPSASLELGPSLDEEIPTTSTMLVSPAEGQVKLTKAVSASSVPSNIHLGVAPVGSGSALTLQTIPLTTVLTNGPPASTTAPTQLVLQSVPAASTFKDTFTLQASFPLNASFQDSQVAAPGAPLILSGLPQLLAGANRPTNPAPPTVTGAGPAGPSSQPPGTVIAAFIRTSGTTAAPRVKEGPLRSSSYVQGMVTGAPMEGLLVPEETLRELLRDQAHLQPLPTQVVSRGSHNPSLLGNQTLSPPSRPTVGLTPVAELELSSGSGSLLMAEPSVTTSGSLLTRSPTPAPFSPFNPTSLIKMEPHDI
# Procedure, shortened: as §1
# ETV1 = ETV1 (Homo sapiens, UniProt P50549 1-477)
# Chain of ETV1 (P50549 whole entry): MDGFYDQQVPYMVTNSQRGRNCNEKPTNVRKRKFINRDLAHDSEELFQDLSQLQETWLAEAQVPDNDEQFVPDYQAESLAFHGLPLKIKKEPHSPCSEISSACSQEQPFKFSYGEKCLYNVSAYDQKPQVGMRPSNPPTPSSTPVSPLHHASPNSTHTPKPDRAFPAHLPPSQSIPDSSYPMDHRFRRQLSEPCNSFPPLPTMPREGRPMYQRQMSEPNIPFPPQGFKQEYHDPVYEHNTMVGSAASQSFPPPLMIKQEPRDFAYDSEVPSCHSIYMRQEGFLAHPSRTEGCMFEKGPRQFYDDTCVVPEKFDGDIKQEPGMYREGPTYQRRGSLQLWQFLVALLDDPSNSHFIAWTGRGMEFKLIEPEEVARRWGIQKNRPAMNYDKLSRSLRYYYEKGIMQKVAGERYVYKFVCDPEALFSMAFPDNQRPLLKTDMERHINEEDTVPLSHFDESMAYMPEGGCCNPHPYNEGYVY
# Procedure, shortened: as §1
# ERF = target: T6, ERF (Homo sapiens, UniProt P50548 1-548)
# T6 sequence: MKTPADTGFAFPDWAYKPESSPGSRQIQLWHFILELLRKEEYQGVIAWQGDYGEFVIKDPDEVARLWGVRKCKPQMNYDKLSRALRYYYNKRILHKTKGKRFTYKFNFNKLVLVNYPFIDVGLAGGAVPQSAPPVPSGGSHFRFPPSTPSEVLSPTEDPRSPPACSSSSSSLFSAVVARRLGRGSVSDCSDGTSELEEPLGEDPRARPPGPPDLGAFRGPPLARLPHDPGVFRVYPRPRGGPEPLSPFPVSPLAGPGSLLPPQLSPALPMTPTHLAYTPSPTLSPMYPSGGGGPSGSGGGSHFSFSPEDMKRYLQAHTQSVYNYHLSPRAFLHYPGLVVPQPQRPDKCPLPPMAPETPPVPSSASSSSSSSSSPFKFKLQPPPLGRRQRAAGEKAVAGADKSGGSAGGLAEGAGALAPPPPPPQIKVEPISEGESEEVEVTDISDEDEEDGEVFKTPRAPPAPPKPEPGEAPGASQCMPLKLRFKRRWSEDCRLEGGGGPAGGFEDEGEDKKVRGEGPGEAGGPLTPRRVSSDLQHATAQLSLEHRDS
# Procedure, shortened: as §1
# ETV3L = target: T7, ETV3L (Homo sapiens, UniProt Q6ZN32 1-361)
# T7 sequence: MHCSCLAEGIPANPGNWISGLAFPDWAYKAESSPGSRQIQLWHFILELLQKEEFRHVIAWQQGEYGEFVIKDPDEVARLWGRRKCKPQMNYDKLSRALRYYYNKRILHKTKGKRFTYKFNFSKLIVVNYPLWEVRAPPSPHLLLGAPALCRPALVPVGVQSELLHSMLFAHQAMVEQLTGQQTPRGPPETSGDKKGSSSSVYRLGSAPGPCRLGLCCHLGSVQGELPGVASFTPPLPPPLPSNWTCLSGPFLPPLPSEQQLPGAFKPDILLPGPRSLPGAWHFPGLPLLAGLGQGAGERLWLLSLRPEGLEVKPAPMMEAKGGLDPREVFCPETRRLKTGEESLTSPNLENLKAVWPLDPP
# Procedure, shortened: as §1
# ETS2 = target: T8, ETS2 (Homo sapiens, UniProt P15036 1-469)
# T8 sequence: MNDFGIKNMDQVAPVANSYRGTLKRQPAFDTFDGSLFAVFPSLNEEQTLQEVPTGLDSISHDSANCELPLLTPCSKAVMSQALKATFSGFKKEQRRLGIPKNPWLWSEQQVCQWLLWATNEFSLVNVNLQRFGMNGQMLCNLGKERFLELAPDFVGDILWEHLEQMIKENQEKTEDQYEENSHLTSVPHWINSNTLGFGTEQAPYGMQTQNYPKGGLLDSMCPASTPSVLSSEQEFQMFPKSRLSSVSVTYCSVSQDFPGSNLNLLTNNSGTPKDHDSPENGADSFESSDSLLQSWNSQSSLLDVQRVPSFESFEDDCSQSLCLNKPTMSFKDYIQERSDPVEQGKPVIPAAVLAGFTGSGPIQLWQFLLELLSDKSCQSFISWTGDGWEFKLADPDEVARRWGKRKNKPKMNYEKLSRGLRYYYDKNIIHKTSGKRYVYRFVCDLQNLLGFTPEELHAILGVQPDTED
# Procedure, shortened: as §1
# ELF5 = target: T9, ELF5 (Homo sapiens, UniProt Q9UKW6-2 1-255)
# T9 sequence: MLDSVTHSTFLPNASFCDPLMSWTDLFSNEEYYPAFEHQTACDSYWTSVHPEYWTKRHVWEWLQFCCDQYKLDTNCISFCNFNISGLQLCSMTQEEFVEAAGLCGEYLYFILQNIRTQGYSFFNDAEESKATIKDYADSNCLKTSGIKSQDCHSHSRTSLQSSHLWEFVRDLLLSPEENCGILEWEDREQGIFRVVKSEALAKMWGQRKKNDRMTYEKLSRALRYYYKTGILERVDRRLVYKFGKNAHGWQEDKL
# Procedure, shortened: as §1
# ETV6 = ETV6 (Homo sapiens, UniProt P41212 1-452)
# Chain of ETV6 (P41212 whole entry): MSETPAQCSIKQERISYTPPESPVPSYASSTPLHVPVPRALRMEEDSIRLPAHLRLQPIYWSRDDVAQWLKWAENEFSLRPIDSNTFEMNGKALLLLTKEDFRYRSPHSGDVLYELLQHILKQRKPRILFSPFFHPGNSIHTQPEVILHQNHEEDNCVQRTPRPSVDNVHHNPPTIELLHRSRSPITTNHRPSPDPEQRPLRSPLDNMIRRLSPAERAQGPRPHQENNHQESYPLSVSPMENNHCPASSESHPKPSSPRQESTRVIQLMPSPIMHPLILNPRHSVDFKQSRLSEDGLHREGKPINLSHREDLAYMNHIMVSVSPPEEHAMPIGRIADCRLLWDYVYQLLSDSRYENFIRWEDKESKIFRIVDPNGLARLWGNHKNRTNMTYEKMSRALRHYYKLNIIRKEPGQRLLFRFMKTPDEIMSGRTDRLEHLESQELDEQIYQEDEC
# Procedure, shortened: as §1
sequence,measurement,setting,value
CTATCA,binding signal,FLI1,"1.1 fold enrichment (6-mer frequency, TF over GST control)"
same,binding signal,ELK1,"1.06 fold enrichment (6-mer frequency, TF over GST control)"
same,binding signal,GABPA,"1.1 fold enrichment (6-mer frequency, TF over GST control)"
same,binding signal,ELF1,"1.05 fold enrichment (6-mer frequency, TF over GST control)"
same,binding signal,SPI1,"1.01 fold enrichment (6-mer frequency, TF over GST control)"
same,binding signal,SPIB,"1.05 fold enrichment (6-mer frequency, TF over GST control)"
same,binding signal,ELK3,"1.11 fold enrichment (6-mer frequency, TF over GST control)"
same,binding signal,FEV,"1.02 fold enrichment (6-mer frequency, TF over GST control)"
same,binding signal,ETV5,"1.03 fold enrichment (6-mer frequency, TF over GST control)"
same,binding signal,ELF4,"1.15 fold enrichment (6-mer frequency, TF over GST control)"
same,binding signal,ETV1,"1 fold enrichment (6-mer frequency, TF over GST control)"
same,binding signal,ERF,"1.06 fold enrichment (6-mer frequency, TF over GST control)"
same,binding signal,ETV3L,"1.09 fold enrichment (6-mer frequency, TF over GST control)"
same,binding signal,ETS2,"1.04 fold enrichment (6-mer frequency, TF over GST control)"
same,binding signal,ELF5,"1.01 fold enrichment (6-mer frequency, TF over GST control)"
same,binding signal,ETV6,"1.03 fold enrichment (6-mer frequency, TF over GST control)"
